Laboratory results: PubChem BioAssay AID1159580 (chemical genetic matrix, 2015)
Where “and” joins values, the source holds several entries; their conditions need not be identical. Equal values may be shown once. Among all 5,500 compounds or so, about 2,000 (36%) were called active. Another 18% or so got no clear call; they are omitted. No stated cut-off is given here; in the data, active means normalized growth mostly below about 0.91 (no sharp cut-off); inconclusive means no clear call, values can overlap the other calls; inactive means mostly above about 0.92. Some of the results follow.

Test: chemical genetic growth profiling, strain panel (AID 1159580);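 further: tested at 20 µM; growth read once vehicle control cultures reached saturation at 30 °C; 1 = growth at the plate median or of vehicle wells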
Details: S. cerevisiae deletion strains, growth OD

Measured: normalized growth

CC(=O)[C@H]1CCC2C3CCC4=CC(=O)CC[C@]4(C)C3CC[C@@]21C (some centres not stated)
0.777 (active) and 0.981 (inactive): locus YJL095W, strain BCK1, stronger effect = lower value
active: locus YAL021C, strain ccr4, stronger effect = lower value 0.901 | locus YCL029C, strain bik1, stronger effect = lower value 0.735 | locus YDL192W, strain arf1, stronger effect = lower value 0.719 | locus YDR101C, strain arx1, stronger effect = lower value 0.908 | locus YDR137W, strain rgp1, stronger effect = lower value 0.49 | locus YDR162C, strain NBP2, stronger effect = lower value 0.583 | locus YDR195W, strain ref2 1.29 [resistant] | locus YDR318W, strain mcm21, stronger effect = lower value 0.671 | locus YDR388W, stronger effect = lower value 0.854 | locus YDR392W, strain spt3, stronger effect = lower value 0.247 | locus YDR502C, strain sam2, stronger effect = lower value 0.77 | locus YER155C, strain BEM2 (second series), stronger effect = lower value 0.555 | locus YGL086W, strain mad1, stronger effect = lower value 0.743 | locus YGL253W, strain hxk2, stronger effect = lower value 0.879 | locus YGR135W, strain pre9, stronger effect = lower value 0.731 | locus YHR079C, strain IRE1 (second series), stronger effect = lower value 0.85 | locus YHR094C, strain hxt1, stronger effect = lower value 0.907 | locus YHR142W, strain chs7, stronger effect = lower value 0.85 | locus YHR200W, strain rpn10, stronger effect = lower value 0.884 | locus YIR030C, strain dcg1, stronger effect = lower value 0.922 | locus YJL095W, strain BCK1 (second series), stronger effect = lower value 0.869 | locus YJL129C, strain trk1, stronger effect = lower value 0.865
inactive: locus YAL013W, strain DEP1, stronger effect = lower value 0.963 | locus YAL026C, strain drs2, stronger effect = lower value 0.936 | locus YAL030W, strain snc1, stronger effect = lower value 0.975 | locus YBL061C, strain skt5, stronger effect = lower value 0.968 | locus YBR009C, strain hhf1, stronger effect = lower value 0.909 | locus YBR021W, strain FUR4, stronger effect = lower value 0.93 | locus YBR023C, strain chs3, stronger effect = lower value 0.957 | locus YBR171W, strain sec66, stronger effect = lower value 0.933 | locus YBR229C, strain ROT2, stronger effect = lower value 0.981 | locus YBR231C, strain swc5, stronger effect = lower value 0.951 | locus YBR279W, strain paf1, stronger effect = lower value 0.994 | locus YCL011C, strain gbp2, stronger effect = lower value 0.971 | locus YCL016C, strain dcc1, stronger effect = lower value 0.963 | locus YCL061C, strain MRC1, stronger effect = lower value 0.955 | locus YCL069W, strain vba3, stronger effect = lower value 0.976 | locus YCR088W, strain abp1, stronger effect = lower value 0.99 | locus YDL005C, strain med2, stronger effect = lower value 0.987 | locus YDL035C, strain GPR1, stronger effect = lower value 0.936 | locus YDL040C, strain nat1, stronger effect = lower value 0.981 | locus YDL074C, strain BRE1, stronger effect = lower value 0.862 | locus YDL101C, strain DUN1, stronger effect = lower value 0.977 | locus YDL134C, strain PPH21, stronger effect = lower value 0.962 | locus YDL185W, strain tfp1, stronger effect = lower value 0.923 | locus YDR001C, strain nth1, stronger effect = lower value 0.98 | locus YDR069C, strain doa4, stronger effect = lower value 0.963 | locus YDR150W, strain NUM1, stronger effect = lower value 0.983 | locus YDR159W, strain sac3, stronger effect = lower value 0.879 | locus YDR297W, strain sur2, stronger effect = lower value 0.972 | locus YDR334W, strain swr1, stronger effect = lower value 0.985 | locus YDR335W, strain msn5, stronger effect = lower value 0.948 | locus YEL003W, strain gim4, stronger effect = lower value 0.931 | locus YEL037C, strain rad23, stronger effect = lower value 0.974 | locus YEL061C, strain CIN8 (second series), stronger effect = lower value 0.972 | locus YEL061C, strain CIN8, stronger effect = lower value 0.971 | locus YER015W, strain faa2, stronger effect = lower value 0.969 | locus YER016W, strain bim1, stronger effect = lower value 0.953 | locus YER110C, stronger effect = lower value 0.916 | locus YER111C, strain swi4, stronger effect = lower value 0.954 | locus YER155C, strain BEM2, stronger effect = lower value 0.991 | locus YER167W, strain BCK2, stronger effect = lower value 0.93 | locus YFR010W, strain ubp6, stronger effect = lower value 0.994 | locus YGL078C, strain dbp3, stronger effect = lower value 0.961 | locus YGL167C, strain pmr1, stronger effect = lower value 0.94 | locus YGL173C, strain kem1, stronger effect = lower value 0.91 | locus YGL227W, strain vid30, stronger effect = lower value 0.999 | locus YGL240W, strain doc1, stronger effect = lower value 0.906 | locus YGL248W, strain PDE1, stronger effect = lower value 0.968 | locus YGR078C, strain PAC10, stronger effect = lower value 0.898 | locus YGR229C, strain SMI1, stronger effect = lower value 1.02 | locus YGR252W, strain gcn5, stronger effect = lower value 0.924 | locus YHR013C, strain ard1, stronger effect = lower value 1.06 | locus YHR027C, strain rpn1, stronger effect = lower value 0.97 | locus YHR030C, strain SLT2, stronger effect = lower value 0.925 and 0.973 | locus YHR079C, strain IRE1, stronger effect = lower value 0.984 | locus YHR129C, strain ARP1, stronger effect = lower value 0.973 | locus YIL066C, strain RNR3, stronger effect = lower value 0.902 | locus YIL073C, strain SPO22, stronger effect = lower value 0.893 | locus YIL125W, strain kgd1, stronger effect = lower value 0.958 | locus YJL092W, strain hpr5, stronger effect = lower value 0.969 | locus YJL115W, strain asf1, stronger effect = lower value 0.98 | locus YJL134W, strain LCB3, stronger effect = lower value 0.98 | locus YJL154C, strain vps35, stronger effect = lower value 0.986 | locus YJL164C, strain tpk1, stronger effect = lower value 0.929 | locus YJL166W, strain qcr8, stronger effect = lower value 0.916 | locus YJL168C, strain set2, stronger effect = lower value 0.934 | locus YJL187C, strain SWE1 (second series), stronger effect = lower value 0.96 | locus YJL187C, strain SWE1, stronger effect = lower value 0.969 | locus YJR043C, strain POL32, stronger effect = lower value 0.986 | locus YJR066W, strain TOR1, stronger effect = lower value 0.93
